Assay results: PubChem BioAssay (NCI)
About 79,000 compounds went through this panel and 15% of them were active in at least one assay; those are over-represented in the sample as a whole. Active and inactive are the calls of the source. Rule as the data show it: active = growth inhibition above about 70%; inactive = the rest.

What was measured:
[1] = NCI Yeast Anticancer Drug Screen. Data for the wt1 strain (AID 149);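 also: 0% = growth of vehicle-treated wt1 cultures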; conditions: S. cerevisiae wt1 strain (SPY 50644) growth inhibition, stronger effect = higher value
How it was run: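 Using yeast strain wt1, compound-induced growth inhibition was determined against vehicle-treated cultures.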

[2] = NCI Yeast Anticancer Drug Screen. Data for the rad50EPP+ strain (AID 151);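 also: 0% = growth of vehicle-treated control cultures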; conditions: S. cerevisiae rad50 mutant strain, stronger effect = higher value
How it was run: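 Exposing the rad50EPP+ strain to each compound, growth was compared with vehicle-only cultures to give inhibition.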

[3] = NCI Yeast Anticancer Drug Screen. Data for the mgt1 strain (AID 153); conditions: S. cerevisiae mgt1 mutant growth inhibition, stronger effect = higher value
How it was run: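 Genetically defined yeast (mgt1) treated with compound; inhibition of growth expressed against vehicle-treated controls.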

[4] = NCI Yeast Anticancer Drug Screen. Data for the rad50 strain (AID 155);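 also: 0% = growth of vehicle-only cultures of the same strain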; conditions: S. cerevisiae rad50 strain growth inhibition, stronger effect = higher value
How it was run: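 Relative growth inhibition (compound vs vehicle) was measured in yeast with a defined repair-gene alteration.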

[5] = NCI Yeast Anticancer Drug Screen. Data for the mec2-1 strain (AID 157); conditions: S. cerevisiae mec2-1 strain, stronger effect = higher value
How it was run: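 Readout is yeast growth inhibition, normalised to vehicle-treated controls, in the mec2-1 strain exposed to compound.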

[6] = at 5.0 µM (retest, dose inferred, filed as 0.5)
[7] = at 50.0 µM (retest, dose inferred, filed as 5.0)

Measured: growth inhibition

c1cc(Nc2ccc3c(c2)OCO3)c2cc(C3CCCCC3)ccc2n1
inactive: [1]; at 1.2 µM 0% | [1]; at 3.7 µM 0% | [1]; at 11.0 µM -4% | [1]; at 33.0 µM -6% | [1]; at 100.0 µM 34% | [2]; at 1.2 µM 1% | [2]; at 3.7 µM -2% | [2]; at 11.0 µM -2% | [2]; at 33.0 µM -3% | [2]; at 100.0 µM 23% | [3]; at 1.2 µM -2% | [3]; at 3.7 µM -4% | [3]; at 11.0 µM -3% | [3]; at 33.0 µM -6% | [4]; at 1.2 µM 19% | [4]; at 3.7 µM -14% | [4]; [6] 4% | [4]; at 11.0 µM 5% | [4]; at 33.0 µM 5% | [4]; [7] 48% | [5]; at 1.2 µM -3% | [5]; at 3.7 µM -2% | [5]; [6] -8% | [5]; at 11.0 µM -4% | [5]; at 33.0 µM -2% | [5]; [7] 23%
active: [3]; at 100.0 µM 85% | [4]; at 50.0 µM 99.3% | [4]; at 100.0 µM 73% | [5]; at 50.0 µM 99.5%
